From PubChem BioAssay
Sampled rows, rich in hits. Any-hit rate of the full collection: about 7.6%.
PLAP act: PLAP enzyme activators, biochemical, luminescence, HTS; Alkaline phosphatase, placental type (Homo sapiens), P05187; purified PLAP enzyme, luminescent substrate read-out; stronger effect = higher value; activation fold at 20 µM; 96,000 tested, 1.2% active; in the data active = activation fold above about 2
Target sequence (P05187 whole entry, looked up): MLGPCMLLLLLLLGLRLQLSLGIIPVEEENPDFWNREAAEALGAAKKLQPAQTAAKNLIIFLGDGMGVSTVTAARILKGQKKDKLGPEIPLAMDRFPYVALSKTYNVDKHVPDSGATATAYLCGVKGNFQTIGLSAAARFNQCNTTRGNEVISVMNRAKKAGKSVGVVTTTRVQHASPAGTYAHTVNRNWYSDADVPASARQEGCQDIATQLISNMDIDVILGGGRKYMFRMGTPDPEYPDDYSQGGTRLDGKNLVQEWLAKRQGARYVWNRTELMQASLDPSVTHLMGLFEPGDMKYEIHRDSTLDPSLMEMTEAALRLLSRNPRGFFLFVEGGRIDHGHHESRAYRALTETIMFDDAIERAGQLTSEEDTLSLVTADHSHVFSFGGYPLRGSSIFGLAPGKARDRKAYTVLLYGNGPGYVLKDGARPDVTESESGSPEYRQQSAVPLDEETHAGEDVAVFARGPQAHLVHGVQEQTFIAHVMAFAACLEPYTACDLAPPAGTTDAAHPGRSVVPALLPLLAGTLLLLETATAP
M1 antagonist: antagonists of rat M1 muscarinic receptor; CHO-M1 cells, Fluo-4 calcium, ACh EC80 antagonist mode; stronger effect = lower value; B-score at 10 µM; 64,000 tested, 3.4% active; AID 628, 2007;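 active = calcium fluorescence response, raw or row-and-column corrected B-score, differing from the plate sample mean either way at a set confidence level, mostly lower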
Cav32 inh: Cav3.2 calcium influx blockers – cell-based, Fluo-4 calcium fluorescence, FDSS, MLSMR library, primary screen. Cav3.2-expressing cells; stronger effect = lower value. B-score at 10 µM. 100,000 tested, 4% active. AID 449739, 2010;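 active = single-dose well whose peak fluorescence ratio is a statistical outlier from its plate by either plate-standardised score or position-corrected B-score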
M1 agonist: M1 muscarinic receptor agonists, primary screen, CHO-M1 cells, Fluo-4 calcium, agonist mode; Fluo-4 calcium fluorescence; stronger effect = higher value; 64,000 tested, 3% active; B-score at 10 µM; Muscarinic acetylcholine receptor M1;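 active = fluorescence rise, raw or as B-score row- and column-corrected plate score, outside the 99.7% band of its plate's samples, either direction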
* hit, by the source's call; / = no result given.

SMILES	PLAP act	M1 antagonist	Cav32 inh	M1 agonist
Cc1nnc(NC(=O)C2CCCO2)s1 (centres undefined)	/	-0.18	-0.019	-0.45
CCn1c(CCNC(=O)c2cccs2)nnc1SCC(=O)Nc1nc(-c2ccccc2)cs1	/	/	-7.5*	/
COc1cc(C(=O)Nc2nc(OC)c(-c3ccccc3)c(OC)n2)cc(OC)c1OC	1.2	-1.5	-0.28	2.7
CCNC(=O)/C(=C/c1ccco1)NC(=O)/C=C/c1ccccc1	1.1	/	0.0053	/
O=C(Nc1ccccc1C(=O)N/N=C/c1ccc(F)cc1)c1ccccc1Br	1.2	/	0.95	/
Cc1cc(C)n(-c2nnc(C)n2/N=C/c2ccco2)n1	0.9	-0.46	0.16	0.45
CCc1ccc(-c2nc(CN3CCCC(C(=O)NCCc4ccc(OC)c(OC)c4)C3)c(C)o2)cc1 (centres undefined)	1.5	-1.5	-5.8*	-0.51
c1coc(-c2nc3c4c5c(sc4ncn3n2)CCCC5)c1	1	0.68	/	-0.83
O=C1CC(SCc2nc3ccccc3[nH]2)C(=O)N1c1ccc(Cl)cc1 (centres undefined)	1.4	/	-4.9*	/
O=C(Cc1ccc(Cl)cc1)Nc1nc2ccccc2[nH]1	0.9	/	-1.2	/
CCOc1ccc(NC(=O)CNC(=O)c2cn(-c3ccccc3OC)c(=O)c3ccccc23)cc1	2*	/	-1.9	/
CCOC(=O)c1c(CSC(=N)N)n(-c2ccc(C)cc2)c2cc(Br)c(OC(C)=O)cc12	1	/	-5.6*	/
CCOc1ccc2nc(Nc3nc4c(c(=O)[nH]3)CCC4)nc(C)c2c1	/	0.24	/	0.29
S=c1[nH]nc(C2CCCCC2)n1/N=C/c1ccc(Br)s1	1.2	/	0.87	/
Cc1cccc(N2CCN(C(=O)c3ccc(NS(=O)(=O)c4c(C)noc4C)cc3)CC2)c1C	1.4	-1	-7.2*	-1.3
Cn1ccnc1C(O)c1cc(C(C)(C)C)c(O)c(C(C)(C)C)c1 (centres undefined)	2.2*	-1.4	0.65	0.065
CCC(=O)NC1(C(F)(F)F)C(=O)Nc2c1c(=O)n(C)c(=O)n2C (centres undefined)	0.9	0.17	2.9*	0.22
Cc1nc(N2CCCCC2)c2sc(=S)n(C)c2n1	0.9	0.41	0.23	0.53
COC(=O)C1=C(C(=O)OC)[C@@H]2N(Cc3ccccc3)c3ccccc3[C@@]23C[C@@H](CO)N(C(=O)NC2CCCC2)C3=N1	/	/	-0.53	/
CCOc1cc(C(=O)NCc2nnc(SCC(=O)OC)n2C)cc(OCC)c1OCC	1.4	0.31	/	0.008
Cc1occc1-c1nnc(SCC(=O)Nc2nccs2)n1CCc1ccccc1	1.3	-0.12	-3	-0.05
O=C(NCc1ccccc1)NC1CCCCC1	1	0.49	2.3	-1.4
Cc1ccc(Cn2cccc(NC(=O)NC3CCCCC3)c2=O)cc1	0.9	/	-4.1	/
O=c1c(Cl)c(NCCCO)cnn1-c1nc2ccccc2[nH]1	1.1	/	3.1*	/
Cc1ccc(-c2cc(C(=O)NCC3CCCO3)no2)cc1 (centres undefined)	1.1	0.044	0.4	-0.6
SMILES	PLAP act	M1 antagonist	Cav32 inh	M1 agonist
O=C(NC1CCCCC1)C(c1ccccn1)N(C(=O)Cc1cccs1)c1ccc(Cl)cc1 (centres undefined)	1.1	/	/	/
O=C(Oc1ccc(-c2nnco2)cc1)N1CCCCC1	1	0.34	1.8	-0.036
O=C(c1cc2ccccc2oc1=O)N1CCN(c2ccc(N3CCOCC3)nn2)CC1	1.2	-0.13	/	-0.38
COc1ccc(NC(=S)NNC(=O)Cn2nc([N+](=O)[O-])cc2C)cc1	2.2*	/	-0.067	/
CCOc1cccc2cc(-c3nnc(-c4ccccc4)o3)c(=O)oc12	/	0.13	/	0.35
Cc1ccc(C2CC2c2n[nH]c(=S)n2-c2ccc(C)cc2)cc1 (centres undefined)	2.1*	/	-0.82	/
N#Cc1nc(COc2ccccc2)oc1N1CCC(Cc2ccccc2)CC1	1	-0.41	-5.6*	-0.24
CCCc1nc2ccccc2c(=O)n1/N=C/c1c(C)[nH]n(-c2ccc(C)cc2)c1=O	2.1*	-0.2	-3.8*	0.0018
CCOCCCNC(=O)C1CCCCN1S(=O)(=O)c1ccc(F)cc1 (centres undefined)	1	0.22	0.58	0.59
CC1CN(S(=O)(=O)c2ccc(C(=O)Nc3nnc(-c4ccc5c(c4)CCCC5)o3)cc2)CC(C)O1 (centres undefined)	1.9	-0.38	-8.4*	0.18
COc1cccc(-c2nnc(SCC(=O)NCc3ccc4c(c3)OCO4)n2Cc2ccco2)c1	1.1	/	-4.6*	/
Cc1ccc(N(Cc2ccco2)C(=O)c2cccc(S(=O)(=O)N(C)C)c2)cc1	1.4	0.95	-4.3*	-0.16
CC(C)(C)c1ccc(OCCNC(=O)c2ncn[nH]2)cc1	2.7*	/	-0.69	/
CCOC(=O)c1c(C)cc(C)n2c1nc1ccccc12	1.1	/	0.96	/
Cc1ccc(NC(=O)c2ccccc2)cc1	0.9	/	0.041	/
Cc1ccn2cc(CNS(=O)(=O)c3ccc(Cl)s3)nc2c1	2.1*	-0.3	0.73	-0.68
Cc1ccc(SC(C)C(=O)Nc2ncn[nH]2)cc1 (centres undefined)	2.1*	1.1	-0.027	1.1
CCOC(=O)C1=C(CSc2nc(C)cc(C)c2C#N)OC(N)=C(C#N)C1c1ccccc1 (centres undefined)	1.1	/	-5.5*	/
CCOc1ccc(N(CC(=O)NCC2CCCO2)S(=O)(=O)c2ccc(SC)cc2)cc1 (centres undefined)	1.8	/	0.075	/
Cc1ccccc1NS(=O)(=O)c1cc(C(=O)NCCSC2CCCCC2)ccc1C	1.3	/	-4.4*	/
Cc1ccc(NC(=O)/C(=C\c2ccccc2)NC(=O)/C=C/c2ccccc2)cc1	1	/	-4.9*	/
CCCCc1sc(-c2c(C#N)c(N)nc3c2CCCCC3)cc1[N+](=O)[O-]	0.8	/	-4.8*	/
O=C(NC(=S)Nc1ccc(Oc2ccc(Cl)cc2)cc1)c1ccccc1	1	/	-1	/
COc1ccc(OCCCc2c(C)n[nH]c2C)cc1	2.3*	/	/	/
CN(C)S(=O)(=O)c1cccc(C(=O)NCc2ccco2)c1	1	0.48	0.42	0.35
SMILES	PLAP act	M1 antagonist	Cav32 inh	M1 agonist
Cc1cc(-n2c(C)cc(C(=O)CN3C(=O)NC4(CCCCC4)C3=O)c2C)no1	1.3	1.7*	0.033	0.48
COc1ccc(S(=O)(=O)N(CC(=O)N/N=C/c2cccs2)c2ccc(C)cc2)cc1OC	1	/	-6.1*	/
Cc1ccc(CC(=O)N2CCN(c3ccccn3)CC2)cc1	1	/	0.51	/
COCc1[nH]nc2c1C(c1ccccc1OC)C(C#N)=C(N)O2 (centres undefined)	1	0.45	0.71	-0.77
COc1ccc(OCC(O)CNC(=O)c2ccc(Br)cc2)cc1 (centres undefined)	1	0.55	-1.6	0.72
Cn1cc(C(=O)c2ccc(Cl)cc2Cl)cc1C(=O)N/N=C(\N)COc1cccc(C(F)(F)F)c1	2*	/	-8.4*	/
Cc1ccc(S(=O)(=O)c2c(N)n(NC(=O)c3ccco3)c3nc4ccccc4nc23)cc1	0.8	-0.36	-5.5*	-0.19
O=C(Nc1cc2c3c(c1)C1CCCC1CN3CC1CCCC21)c1ccccc1 (centres undefined)	0.8	/	-3.8	/
CCNc1nc(NC(C)C)nc(N(C#N)CCOc2ccccc2)n1	1.1	/	-5*	/
